# Molecular target: LMO4
# Assay: pooled miR-30 sensor sort-seq; sequence = guide strand
# Conditions: shRNA
# Further: reference of the scale not given here.
row,Sequence,sensor-assay potency score (higher = more potent)
1,TGGTGTAACAGGACGTGCCGAT,-0.601
2,TAGTGGATTGCTCTGAAGTGAA,-0.987
3,TAACCTAATGTAGTCATTTCTG,-0.956
4,TAAACTGCCATTGATGTAGTGA,0.368
5,TCACTCGCAGGAATCGACTGTC,0.214

# Molecular target: LNPEP
# Assay: as above
# Conditions: shRNA
row,Sequence,sensor-assay potency score (higher = more potent)
1,TAAATAACTACATACTGCCCAA,-0.52
2,TTATAGATGAGGTCTGTCTGAA,0.0575
3,TTCTGTACAAGCTTATTCCAGT,-0.169
4,TTTCTTGGCTTGAAACTGCTGA,0.246
5,TTGAATAATTTCTTCCTTCAGT,-0.0999
6,TTTCTCATTACTTTCATCTGTG,0.22
7,TACAGAAACAGCAACCACGATG,-0.798
8,TTTTGTTCTTCTCTGCTTCAGA,-0.123
9,TACTGTGTCAGTAACTTTCTGG,0.276
10,TTGAATAGATGCATAGCTGTGA,0.497
11,TTCTCTTTGACAAAATCCCATG,-1.18
12,TTGTTGTATAAAAAGTTCCTTT,-0.495
